The values that follow come from PubChem BioAssay AID1041 (National Center for Advancing Translational Sciences (NCATS), 2008).

Each structure is given as a SMILES string. Unmarked numbers belong to inactive results. Active and inactive are the calls of the source.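 The calls were made as follows: active = compound lifting p16 RNA above DMSO-treated cells by a clear fold change, a shift of a few PCR cycles; inactive = the rest, including any drop in level.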

A short description of the test: p16 Derepression/Induction Secondary Assay for qHTS Assay for Epigenetic Modulators. The note with it: H358 cells, p16 mRNA RT-qPCR, 72 h; active compounds read high. The text has this: NIH Molecular Libraries Screening Centers Network [MLSCN] NIH Chemical Genomics Center [NCGC] MLSCN Grant: 1 X01 MH079860-01 Assay Provider: Elisabeth D. Martinez, University of Texas SW Medical Center NCGC Assay Overview: This secondary assay characterizes selected actives identified in the qHTS of the Locus Derepression (LDR) assay (PubChem AID 597). The LDR assay detects the derepression of a GFP reporter that is stably integrated in a region of the genome of murine c127i mammary cells that is presumably silenced. Compounds that cause derepression of the locus to express GFP are identified by enumerating GFP positive cells using a laser-scanning microplate cytometer. Selected LDR actives were assayed for the induction of p16 gene expression, a gene silenced by dense methylation of its promoter. Treatment of cells with DNA methyltransferase inhibitors like 5-azadeoxycytidine induce p16 gene expression. Compounds active in this assay may affect components involved in DNA methylation or gene transcription.
NCGC Assay Protocol Summary Exponentially growing H358 non-small cell lung cancer cells were treated daily with fresh media containing the indicated concentrations of compounds for 72 hr. Cellular RNA was extracted, quantified, DNAse treated and reverse transcribed. The resulting cDNA was amplified in TaqMan real time quantitative PCR assays (Applied Biosystems) containing validated primers specific for p16 (Hs00233365_m1). Reactions were performed on an ABI Prism 7900HT, with an initial 2 min preincubation at 50 C, followed by 10 min at 95 C and then 40 cycles of 95 C for 15 seconds and 60 C for 1 min. GAPDH and 18S ribosomal RNA were used as references. Gene expression was measured by fold-induction over control DMSO-treated samples (36-37 average cycle time). Increases corresponded to at least 2-3 cycle time differences over DMSO controls, which were in the measurable range. Decreases in expression were considered insignificant as measurement of the DMSO samples were at the low limit of detection. Reactions were run in triplicate and error bars represent standard deviations. For further details, see R.L. Johnson, W. Huang, A. Jadhav, C.P. Austin, J. Inglese, E.D. Martinez, A Quantitative High-Throughput Screen Identifies Potential Epigenetic Modulators of Gene Expression, Analytical Biochemistry (2007), doi: 10.1016/j.ab.2007.12.028
(In general: qHTS replaces the single test concentration by a dilution series.)
Regarding `CC(C)C(=O)NC(c1ccc(N(C)C)cc1)c1ccc2cccnc2c1O` (configuration not stated), the fold change was 0.4.

Regarding `CC(C)C(=O)NC(c1ccco1)c1cc([N+](=O)[O-])c2cccnc2c1O` (configuration not stated), the fold change was 2.

As to `CC(/C=C/C(=O)NO)=C\[C@@H](C)C(=O)c1ccc(N(C)C)cc1`, the fold change is 1.

Take `O=C(CSc1cccc2cccnc12)N1CCCC1`: the fold change is 1.

Take `Nc1ncn([C@H]2C[C@H](O)[C@@H](CO)O2)c(=O)n1`: the fold change is 351 (active).

As for `CN(C)C(=O)CSc1cccc2cccnc12`, the fold change is 0.4.

As for `O=C(CSc1cccc2cccnc12)NCc1ccccc1`, the fold change is 1.

In the case of `CN1CCN(Cc2cc(Cl)c3cccnc3c2O)CC1`, the fold change was 1.

Take `CC(C)C(=O)NC(c1ccco1)c1ccc2cccnc2c1O` (configuration not stated): the fold change is 1.

In the case of `CCN1CSC(=S)N(CC)C1`, the fold change is 1.

In the case of `COc1ccc(C(NC(=O)C(C)C)c2ccc3cccnc3c2O)cc1` (configuration not stated), the fold change was 1.

For `O=Nc1ccc(O)c2ncccc12`, the fold change was 2.
